In PubChem BioAssay (EPA / NIEHS):
Active and inactive are the calls of the source. Rule for the calls: active = hit-call score of the fitted dose curve at least 0.9, where 1 is the maximum; inactive = score below 0.9.

Assays:
Settings in all cases: mRNA level, 48 h; actives raise or lower the signal
[1] = read-out: CYP3A5 (gene 1577); assay: LTEA_HepaRG_CYP3A5: Life Technologies and Expression Analysis (LTEA) Assay for CYP3A5 using HepaRG (AID 2283493)
In short: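 Readout was CYP3A5 mRNA by qRT-PCR. HepaRG cultures were exposed for 48 h in serum-free induction medium to chemicals at up to 100 uM, and responses were fitted in both directions relative to DMSO vehicle.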

[2] = read-out: Fatty Acid-Binding Protein 1 (FABP1), FABP1 (gene 2168); assay: LTEA_HepaRG_FABP1: Life Technologies and Expression Analysis (LTEA) Assay for Fatty Acid-Binding Protein 1 (FABP1) using HepaRG (AID 2283494)
In short: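 FABP1 expression by TaqMan qRT-PCR, normalised to three housekeeping genes, in HepaRG cells after 48 h chemical treatment. Eight-point half-log series topping at 100 uM in 0.5% DMSO, duplicates; gain or loss fitted relative to vehicle.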

[3] = read-out: Glutathione S-Transferase (GSTA2), GSTA2 (gene 2939); assay: LTEA_HepaRG_GSTA2: Life Technologies and Expression Analysis (LTEA) Assay for Glutathione S-Transferase (GSTA2) using HepaRG (AID 2283497)
In short: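 GSTA2 transcript levels came from Fluidigm TaqMan qRT-PCR normalized to three housekeeping genes, fitted in both directions against DMSO. HepaRG cultures received chemicals for 48 h in serum-free induction medium (0.5% DMSO), 8 half-log concentrations up to 100 uM, duplicate.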

[4] = read-out: Glutamate-cysteine ligase catalytic (GCLC), GCLC (gene 2729); assay: LTEA_HepaRG_GCLC: Life Technologies and Expression Analysis (LTEA) Assay for Glutamate-cysteine ligase catalytic (GCLC) using HepaRG (AID 2283498)
In short: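 Expression by TaqMan qRT-PCR, normalized to three housekeeping genes (ACTB, GAPDH, POLR2A), with up- or down-regulation fitted against DMSO. HepaRG cells dosed in duplicate for 48 h with 8 half-log concentrations up to 100 uM, vehicle 0.5% DMSO.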

[5] = read-out: growth arrest and DNA damage 45 (GADD45G), GADD45G (gene 10912); assay: LTEA_HepaRG_GADD45G: Life Technologies and Expression Analysis (LTEA) Assay for growth arrest and DNA damage 45 (GADD45G) using HepaRG (AID 2283499)
In short: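 Gain or loss of GADD45G mRNA, quantified by TaqMan qRT-PCR against three housekeeping genes, is fitted in both directions relative to 0.5% DMSO. Human HepaRG cultures receive test chemical for 48 h at up to 100 uM.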

[6] = read-out: Glutamate-cysteine ligase regulatory (GCLM), GCLM (gene 2730); assay: LTEA_HepaRG_GCLM: Life Technologies and Expression Analysis (LTEA) Assay for Glutamate-cysteine ligase regulatory (GCLM) using HepaRG (AID 2283500)
In short: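 In this multiplexed HepaRG gene-expression assay, GCLM mRNA change after 48 h treatment (8 concentrations, max 100 uM) was scored against DMSO by bidirectional curve fitting.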

[7] = read-out: Glutathione S-transferase M3 (GSTM3), GSTM3 (gene 2947); assay: LTEA_HepaRG_GSTM3: Life Technologies and Expression Analysis (LTEA) Assay for Glutathione S-transferase M3 (GSTM3) using HepaRG (AID 2283501)
In short: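 HepaRG, plated 48 h, then serum-free induction medium; test chemical 48 h, duplicate; 100 uM top, half-log x8, 0.5% DMSO. Read-out: GSTM3 mRNA (TaqMan qRT-PCR, Fluidigm array). Bidirectional fit vs DMSO.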

[8] = read-out: Heat shock 70 kDa protein 1 (HSPA1A), gene 3303; assay: LTEA_HepaRG_HSPA1A: Life Technologies and Expression Analysis (LTEA) Assay for Heat shock 70 kDa protein 1 (HSPA1A) using HepaRG (AID 2283502)
In short: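 An oxidative-stress marker readout: HepaRG cells treated 48 h in duplicate with an eight-point series (highest 100 uM) had HSPA1A mRNA quantified by TaqMan qRT-PCR. Activity was fitted in both directions using 0.5% DMSO as baseline.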

[9] = read-out: Hypoxia-inducible factor 1-alpha (Homo sapiens) (UniProt Q16665); assay: LTEA_HepaRG_HIF1A: Life Technologies and Expression Analysis (LTEA) Assay for Hypoxia-inducible factor 1 (HIF1A) Trancription factor using HepaRG (AID 2283503);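 note: HIF1A transcript by TaqMan qRT-PCR normalized to ACTB GAPDH and POLR2A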
In short: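 Gain- or loss-of-signal HIF1A mRNA changes are fitted against a DMSO baseline. HepaRG cultures receive eight concentrations, highest 100 uM, for 48 h in serum-free induction medium with 0.5% DMSO.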

[10] = read-out: 3-Hydroxy-3-Methylglutaryl-CoA Synthase 2 (HMGCS2), HMGCS2 (gene 3158); assay: LTEA_HepaRG_HMGCS2: Life Technologies and Expression Analysis (LTEA) Assay for 3-Hydroxy-3-Methylglutaryl-CoA Synthase 2 (HMGCS2) using HepaRG (AID 2283504)
In short: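 HepaRG, plated 48 h then switched to serum-free induction media; cmpd 8-pt, max 100 uM, 1/2-log, 0.5% DMSO, n=2, 48 h. HMGCS2 mRNA by Fluidigm TaqMan qRT-PCR, ACTB/GAPDH/POLR2A norm; bidirectional fit vs DMSO.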

[11] = read-out: HGF (gene 3082); assay: LTEA_HepaRG_HGF: Life Technologies and Expression Analysis (LTEA) Assay for Hepatocyte Growth Facto (HGF) using HepaRG (AID 2283505)
In short: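 Read-out is HGF transcript level by qRT-PCR, normalized to three housekeeping genes, fitted bidirectionally against 0.5% DMSO vehicle. Human HepaRG cells received test chemicals for 48 h at up to 100 uM.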

[12] = read-out: Insulin Like Growth Factor 1 (IGF1), IGF1 (gene 3479); assay: LTEA_HepaRG_IGF1: Life Technologies and Expression Analysis (LTEA) Assay for Insulin Like Growth Factor 1 (IGF1) using HepaRG (AID 2283506)
In short: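 Endpoint: IGF1 mRNA change by qRT-PCR, housekeeping-normalized, fitted bidirectionally relative to 0.5% DMSO vehicle. Human HepaRG cells were treated 48 h in serum-free induction medium, eight half-log concentrations topping at 100 uM.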

[13] = read-out: Intercellular Adhesion Molecule 1 (ICAM1), ICAM1 (gene 3383); assay: LTEA_HepaRG_ICAM1: Life Technologies and Expression Analysis (LTEA) Assay for Intercellular Adhesion Molecule 1 (ICAM1) using HepaRG (AID 2283507)
In short: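 Readout is qRT-PCR mRNA level, normalized to three housekeeping genes and fitted bidirectionally against 0.5% DMSO vehicle. Human HepaRG cultures received compound for 48 h, top concentration 100 uM with half-log dilutions.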

[14] = read-out: Insulin-like growth factor-binding protein 1 (IGFBP1), IGFBP1 (gene 3484); assay: LTEA_HepaRG_IGFBP1: Life Technologies and Expression Analysis (LTEA) Assay for Insulin-like growth factor-binding protein 1 (IGFBP1) using HepaRG (AID 2283508)
In short: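 Thawed HepaRG cells are plated for 48 h, switched to serum-free induction medium, then dosed in duplicate for another 48 h (100 uM top, half-log steps). Lysates in RLT go to qRT-PCR, and gain or loss of signal is fitted relative to vehicle.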

[15] = read-out: Interleukin 6 (IL6), IL6 (gene 3569); assay: LTEA_HepaRG_IL6: Life Technologies and Expression Analysis (LTEA) Assay for Interleukin 6 (IL6) using HepaRG (AID 2283509)
In short: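 Transcript levels, normalized to three housekeeping genes, were quantified by qRT-PCR after 48 h chemical treatment of HepaRG cells. Eight-point half-log series from 100 uM in 0.5% DMSO, duplicates. Fitted both directions against DMSO baseline.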

[16] = read-out: Interleukin 6 Receptor (IL6R), IL6R (gene 3570); assay: LTEA_HepaRG_IL6R: Life Technologies and Expression Analysis (LTEA) Assay for Interleukin 6 Receptor (IL6R) using HepaRG (AID 2283510)
In short: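 In this HepaRG screen, test chemicals act on cells for 48 h at up to 100 uM (eight half-log points, duplicate wells). IL6R expression is quantified by qRT-PCR after normalization to ACTB, GAPDH and POLR2A, with DMSO as baseline.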

[17] = read-out: Potassium channel subfamily K member 1 (KCNK1), KCNK1 (gene 3775); assay: LTEA_HepaRG_KCNK1: Life Technologies and Expression Analysis (LTEA) Assay for Potassium channel subfamily K member 1 (KCNK1) using HepaRG (AID 2283511)
In short: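 KCNK1 transcript measured by TaqMan qRT-PCR against three housekeeping genes, after HepaRG cells were treated 48 h with eight half-log concentrations (top 100 uM, 0.5% DMSO). Curves fitted bidirectionally relative to vehicle.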

[18] = read-out: Keratin 19 (KRT19), KRT19 (gene 3880); assay: LTEA_HepaRG_KRT19: Life Technologies and Expression Analysis (LTEA) Assay for Keratin 19 (KRT19) using HepaRG (AID 2283512)
In short: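 KRT19 transcript levels, measured by Fluidigm qRT-PCR against three housekeeping genes, are fitted for gain or loss of signal relative to DMSO. Human HepaRG cells receive test chemicals (top 100 uM, half-log steps, 0.5% DMSO) for 48 hours.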

[19] = read-out: JUN Transcription Factor, JUN (gene 3725); assay: LTEA_HepaRG_JUN: Life Technologies and Expression Analysis (LTEA) Assay for JUN Transcription Factor using HepaRG (AID 2283513)
In short: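 Gene-expression endpoint: JUN mRNA (qRT-PCR, normalized to three reference genes) in HepaRG cultures treated 48 h with chemicals, duplicate wells, 100 uM maximum with half-log dilutions; bidirectional fitting relative to 0.5% DMSO.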

Measured: outcome

Sequence of Hypoxia-inducible factor 1-alpha (Homo sapiens) (Q16665 whole entry, looked up): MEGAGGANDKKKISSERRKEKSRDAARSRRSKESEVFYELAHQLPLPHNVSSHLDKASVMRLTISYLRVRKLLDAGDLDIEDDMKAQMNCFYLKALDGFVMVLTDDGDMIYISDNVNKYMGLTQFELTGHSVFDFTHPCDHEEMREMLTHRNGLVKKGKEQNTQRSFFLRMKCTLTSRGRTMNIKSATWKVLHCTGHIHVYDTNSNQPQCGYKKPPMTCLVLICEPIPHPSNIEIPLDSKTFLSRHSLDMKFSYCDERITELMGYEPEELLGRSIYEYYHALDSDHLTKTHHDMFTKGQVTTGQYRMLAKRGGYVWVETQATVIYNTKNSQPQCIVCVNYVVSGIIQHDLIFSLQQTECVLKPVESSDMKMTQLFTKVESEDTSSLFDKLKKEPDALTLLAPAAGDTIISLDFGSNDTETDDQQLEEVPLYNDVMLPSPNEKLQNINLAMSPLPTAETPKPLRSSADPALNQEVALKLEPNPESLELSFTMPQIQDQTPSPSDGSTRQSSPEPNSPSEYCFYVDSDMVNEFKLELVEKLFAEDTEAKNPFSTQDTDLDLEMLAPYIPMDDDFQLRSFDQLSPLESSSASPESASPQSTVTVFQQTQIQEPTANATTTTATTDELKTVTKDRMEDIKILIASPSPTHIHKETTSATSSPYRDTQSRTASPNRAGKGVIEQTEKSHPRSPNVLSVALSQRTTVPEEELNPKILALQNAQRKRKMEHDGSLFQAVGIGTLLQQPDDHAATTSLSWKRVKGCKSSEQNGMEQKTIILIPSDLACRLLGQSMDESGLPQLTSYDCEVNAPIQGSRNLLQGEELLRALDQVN

c1cc[n+]2c(c1)-c1cccc[n+]1CC2
inactive: [1] | [2] | [3] | [4] | [5] | [6] | [7] | [8] | [9] | [10] | [11] | [12] | [13] | [14] | [15] | [16] | [17] | [18] | [19]
